Compound activity deposited in PubChem by National Center for Advancing Translational Sciences (NCATS).
AMA1-RON2 inh: AMA1-RON2 (P. falciparum) interaction inhibition; AlphaScreen AMA1-biotinylated RON2 peptide binding; Potency, µM (highest dose often 58.2 µM), for the others: at the highest dose activity change, negative = inhibition, most hits filed as inhibitors; 360,000 tested, 0.2% active; AID 720542;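 further: 0% = vehicle wells and -100% = peptide control; nearly all actives have a fitted effect of over 45% in size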
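AMA1 (3D7) with his tag at 25 nM final met compounds first, then biotinylated RON2 peptide at 25 nM; detection used donor plus acceptor beads, 10 µg/mL apiece, read by AlphaScreen after 30 min at room temperature.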
AmpC detergent: inhibitors of E. coli AmpC beta-lactamase with detergent; Potency, µM (doses to about 114 µM), inactives show at the highest dose activity change, negative = inhibition, actives largely listed as inhibitors; 370,000 tested, 0.041% active; AmpC hydrolysis of nitrocefin, absorbance 480 nm, 0.01% Triton;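 further: 0% = no-compound wells and -100% = no-enzyme wells; nearly all actives have a fitted effect of over 25% in size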
Target sequence (P00811 whole entry, looked up): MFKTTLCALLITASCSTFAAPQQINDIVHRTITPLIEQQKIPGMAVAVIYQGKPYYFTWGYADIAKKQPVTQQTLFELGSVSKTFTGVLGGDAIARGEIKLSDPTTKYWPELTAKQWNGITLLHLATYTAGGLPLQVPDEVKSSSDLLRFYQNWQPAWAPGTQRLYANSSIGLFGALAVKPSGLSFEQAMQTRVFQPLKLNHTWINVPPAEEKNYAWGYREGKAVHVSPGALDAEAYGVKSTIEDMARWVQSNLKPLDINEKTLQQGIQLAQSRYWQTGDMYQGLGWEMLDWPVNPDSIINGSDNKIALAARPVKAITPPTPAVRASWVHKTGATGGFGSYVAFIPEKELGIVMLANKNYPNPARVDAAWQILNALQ
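AmpC (5.3 nM in the dispensed reagent) in 20 mM phosphate pH 7.0 with 0.01% (detergent screen) or 0.0001% Triton X-100 was preincubated with compounds for 15 min at room temperature. Nitrocefin was then added from an 800 uM solution, and hydrolysis was followed at 480 nm.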
Pf growth 48h: P. falciparum growth inhibition at 48 hours (one generation); Potency, µM (series often up to 28.7 µM), for the others: at the top dose activity change, negative = inhibition, hits mostly inhibitors; 310,000 tested, 5.9% active; P. falciparum luciferase growth in erythrocytes, 48 h; AID 504832
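Firefly luciferase activity from engineered P. falciparum reports growth; inhibitors lower the luminescent signal. Cultures contained 2% hematocrit erythrocytes at 0.1% final parasitemia.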
AmpC no deterg: AmpC beta-lactamase inhibition without detergent; P00811; AmpC nitrocefin hydrolysis, absorbance 480 nm, 0.0001% Triton; Potency, µM (titrated, usually from 57.1 µM), for inactives: top-dose activity change, negative = inhibition, most hits filed as inhibitors; 330,000 tested, 0.52% active; AID 485341;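 further: plate controls were no compound for no effect and no enzyme for full effect; nearly all actives have a fitted effect of over 20% in size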
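AmpC (5.3 nM in the dispensed reagent) in 20 mM phosphate pH 7.0 with 0.01% (detergent screen) or 0.0001% Triton X-100 was preincubated with compounds for 15 min at room temperature. Nitrocefin was then added from an 800 uM solution, and hydrolysis was followed at 480 nm.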
HCV inh: inhibitors of hepatitis C virus infection; AID 651820; Huh7.5.1 HCVcc-Cre infection, luciferase reporter, 44 h; 340,000 tested, 3.4% active; Potency, µM (highest dose often 41.8 µM), without a hit: at the top dose activity change, negative = inhibition, most hits filed as inhibitors
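1,000 cells/well; 4 h culture; + compound; + HCVcc-Cre (~0.5 moi); 44 h; luciferase substrate, RT 15 min; read 15 sec.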
Pf growth 96h: P. falciparum growth inhibition at 96 hour, primary screen for plastid delayed-death inhibitors | Potency, µM (titrated, usually from 28.7 µM), for the others: at the top dose activity change, negative = inhibition, hits mostly inhibitors | 320,000 tested, 6.9% active | P. falciparum luciferase reporter growth, 96 h
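Two parasite generations (96 h, 37 C, 5% CO2) of compound exposure in infected erythrocytes (0.05% parasitemia, 2% hematocrit). Luciferase-reporter P. falciparum; decreased luminescence indicates inhibited growth, aimed at apicoplast-acting delayed death.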
* marks the source's active call; other numbers are inactive results; ? = inconclusive; . = not tested or not shown; [ ] = another dose, or the depositor's remark. The list is not random: actives were taken first. Their share in the collection is about 11%. The call rests on the fitted dose curve; in most records, active means well fitted curve in the direction sought with a large enough effect; inconclusive means small, poorly fitted or top-dose-only effect, or another doubt; inactive means no such curve, though single readings can be large; an effect the other way counts as inactive or inconclusive. Unless noted, on the % scale 0 is the no-effect control and ±100 the full control effect; potency means the concentration at half of the fitted maximal effect.

SMILES | AMA1-RON2 inh | AmpC detergent | Pf growth 48h | AmpC no deterg | HCV inh | Pf growth 96h
COc1ccc(CC(=O)Nc2sc3c(c2C(=O)Nc2cccc(Cl)c2)CCCCC3)cc1 | . | 3% | . | . | . | .
COc1ccc([C@H]2CC(=O)C=C(c3ccc(Oc4ccccc4)cc3)C2)cc1OC | -7% | 3% | ? | 65% | 5.6µM* | ?
CC(C)C(=O)N1CCN(c2ccc(NC(=O)c3ccco3)cc2Cl)CC1 | -7% | ? | 9.3µM* | -6% | -7% | ?
CCOc1ccc2c(c1)c(=O)c(C(=O)c1ccccc1)cn2Cc1ccccc1F | . | -9% | . | . | . | .
CCOC(=O)c1ccc(N2C(=O)CC(SCC(N)C(=O)OCC)C2=O)cc1 (stereo not drawn) | 7% | 6% | 10µM* | -5% | -5% | 90%
O=C(CCc1nc(-c2ccc(Cl)cc2)no1)NC1CCCC1 | -3% | ? | 14% | -9% | 6% | 29%
COc1ccc(-c2[nH]c(-c3ccccc3)nc2SCC(=O)NCc2ccco2)cc1OC | -2% | -14% | . | -22% | ? | 1µM*
COc1ccc(NS(=O)(=O)c2ccc3oc(SCc4ccc(F)cc4)nc3c2)cc1 | 6%[11.6 µM] | -10% | -19% | -6% | 11µM* | ?
Brc1ccc(-c2ccc(/C=N/Nc3nc4ccccc4[nH]3)o2)cc1 | 99% | -12% | 0.41µM* | -14% | 4% | 13µM*
COc1ccc(CN(C)C(=O)c2cccc(S(=O)(=O)N3CCN(c4ccccc4)CC3)c2)c(OC)c1OC | ? | ? | ? | 167% | 8.9µM* | ?
Cc1ccc(Nc2c(-c3cc(Br)ccc3F)nc3cc(C)ccn23)cc1 | . | -2% | . | . | . | .
O=C(C1CCC(Cn2c(=S)[nH]c3ccccc3c2=O)CC1)N1CCN(c2ccccn2)CC1 (stereo not drawn) | 16% | ? | 0% | -22% | 13µM* | 12µM*
Cc1ccc(CNC(=O)c2ccc(N3Cc4ccccc4Oc4ncccc43)s2)cc1 | . | -6% | . | . | . | .
CCOc1ccc(CCNC(=O)CCc2c(C)nc3c(-c4ccccc4)c(C)nn3c2C)cc1OCC | . | -10% | . | . | . | .
Cc1ccc(-n2nnc3c(=O)n(CC(=O)N4CCCC4)cnc32)cc1 | 5% | -6% | 19% | -27% | 20% | 50%
NC(=S)N/N=C\c1c2ccccc2cc2ccccc12 | 43% | -4% | -3% | -42% | 13µM* | -16%
COc1cc(CSc2ncn[nH]2)c(OC)cc1CSc1ncn[nH]1 | 23% | 1% | ? | -7% | 3% | 13µM*
CCOC(=O)c1c(C)[nH]c(CCC(=O)NCc2ccccc2C)c1C | . | 7% | . | . | . | .
Cn1nc(-c2ccc(OCC(=O)N3CCN(Cc4ccccc4)CC3)cc2)c2ccccc2c1=O | -8% | ? | -19% | 282% | 6.3µM* | ?
O=C(CCC1CCCN(C(=O)C2CCCC2)C1)NCc1ccc(F)c(F)c1 (stereo not drawn) | -7% | 1% | ? | 52% | -16% | -6%
Cc1cc(=O)oc(C)c1C(=O)NCCNC(=O)c1c(C)cc(=O)oc1C | 0% | 8% | -1% | -19% | 2% | .
COc1ccc(C2=CC(c3ccc(OC)c(OC)c3)c3c(c4ccccc4oc3=O)O2)cc1OC (stereo not drawn) | -13% | 0% | 2.6µM* | 35% | 10µM* | 8.3µM*
Cc1ccc(C(=O)N/C(=C\c2ccccc2F)c2nc(=S)[nH][nH]2)cc1 | 50% | -2% | 4% | 25µM* | 4% | 0%
CCCOc1ccc(C(C)=O)cc1CSCCC#N | 3% | -12% | -28% | -13% | -10% | ?
CC(=O)c1sc(NC(=O)C2(F)C(F)(F)C(F)(F)C(F)(F)C(F)(F)C2(F)F)nc1C | 4% | -10% | 8.3µM* | -1% | 10µM* | -20%
SMILES | AMA1-RON2 inh | AmpC detergent | Pf growth 48h | AmpC no deterg | HCV inh | Pf growth 96h
CCOC(=O)c1c(C)n(C)c2ccc(O)c(CN3CCN(C)CC3)c12 | -6% | ? | 1% | -7% | ? | 0%[5.75 µM]
NCCSC1CC(=O)N(c2ccc(F)cc2)C1=O (stereo not drawn) | 1% | -5% | 29% | 0% | 12% | 9.3µM*
COc1ccccc1CNC(=O)CCc1c(C)nn(-c2ccc(N3CCCC3)nn2)c1C | . | 18% | . | . | . | .
O=C(Nc1ccc(C(=O)N2CCN(c3ccccc3F)CC2)cc1)c1nsc2ccccc12 | . | 14% | . | . | . | .
COc1ccc(C(CC(=O)Nc2ccccc2OC)n2cccc2)cc1 (stereo not drawn) | ? | ? | -10% | -15% | -10% | ?
Cn1c(SCC(=O)N2c3ccccc3CCc3ccccc32)nnc1-c1cc2ccccc2cc1O | 14% | -6% | 1.9µM* | -25% | ? | -92%
Cc1nnc(SCC(=O)NCc2ccc(N(C)C)cc2)c2nn(-c3ccccc3)c(C)c12 | . | 21% | . | . | . | .
Cc1ccc2c(c1)-c1c(cnc3cc(-c4ccc(F)cc4)nn13)CO2 | . | 1% | . | . | . | .
CCCCCN1C2=NCCN2c2ccccc21 | 0% | -8% | ? | -9% | -19% | 8.3µM*
Cc1c(NC(=O)c2ccccc2)c(=O)n(-c2ccccc2)n1C | 0% | -3% | 25% | -16% | 14% | 10µM*
CC1(C)CC(N2CCOCC2)=CC(=[N+]2CCOCC2)C1 | 14% | ? | 13µM* | -10%[11.4 µM] | 9% | 8.3µM*
COc1ccc(Cn2c(CCC(=O)Nc3ccc(CC#N)cc3)nc3cccnc32)cc1 | -14% | -11% | ? | 16% | 1% | 3.7µM*
Cc1cccc(Cn2c(SCc3ccc(C(=O)NCc4ccccc4)cc3)nc3cccnc32)c1 | . | 16% | . | . | . | .
O=C(CCS(=O)(=O)c1ccc(Br)cc1)Nc1ccc(Cl)c(C(F)(F)F)c1 | . | 4% | . | . | . | .
COc1ccc(CNc2cc(C)nc3ccc(OC)cc23)cc1 | -13% | 1% | ? | -14% | 14µM* | -21%
O=C(Nc1ccncc1)c1c(F)c(F)c(F)c(F)c1F | -5% | 2% | 10µM* | -2% | -4% | -26%
COc1ccc(C(=O)N/N=C/c2ccc(OC)c(COc3ccc(F)cc3)c2)cc1 | -5% | 3% | ? | -4% | -21% | ?
CCN(CC)Cc1c(NC(=O)c2ccc(OC)cc2)sc2c1CCCC2 | . | -4% | . | . | . | .
Cc1cccc(N(C)c2nc3ccc(C(=O)c4ccccc4)cc3n3c(C)nnc23)c1 | . | -9% | . | . | . | .
CCN(CC)c1ccc(C(=O)Nc2cccc(F)c2)cc1 | 1% | ? | 5% | -48% | 10µM* | 25%
C[C@H](O)[C@@H]1C(=O)N2CCc3ccc(-c4cccc(F)c4)cc3[C@@H]2C[C@@H]1N(C)C(=O)Nc1ccccc1 | 7% | . | . | . | -15%[8.37 µM] | .
CN(CC(=O)Nc1ccc(F)cc1)C(=O)c1cccc(S(=O)(=O)N2CCN(c3ccc(F)cc3)CC2)c1 | -8% | -3% | 12µM* | 43% | 8.9µM* | ?
O=C(c1ccccc1Cl)N1CCN(CCc2ccccn2)CC1 | . | -5% | . | . | . | .
